Laboratory results: ChEMBL document CHEMBL4513216, “Probing the Open Global Health Chemical Diversity Library for Multistage-Active Starting Points for Next-Generation Antimalarials” (ACS Infect Dis, 2020)
About 2,100 (3.2%) of roughly 65,000 compounds showed an effect of 50% or more. The median lay at about -52%. The list comes from a sample in which strong results are over-represented; it also holds similar structures and randomly drawn compounds.

System: Plasmodium falciparum
Assay: Screen against P. falciparum Asexual Blood Stage (ABS), at 5uM
Type: functional, Dd2
Settings: tested at 5 uM

| SMILES | INHIBITION |
| --- | --- |
| O=C(NC1CC1)[C@H]1C[C@H]2OCC[C@H]2N(Cc2cccnc2)C1 | -76.1% |
| Cc1ccc2nc(CN(C)Cc3n[nH]c4c3CCCCC4)[nH]c2c1C | 85.8% |
| COc1cc(Oc2ncccc2C(F)(F)F)ccc1CN1CCCC1 | 79.4% |
| Fc1cccc(CN2CCOCC3(CCN(C4CCOCC4)C3)C2)c1 (centres undefined) | 78.2% |
| c1ccc(N2CCCC3(CCN(Cc4cccs4)C3)C2)nc1 (centres undefined) | 73.4% |
| c1cncc(OC[C@@H]2CCC[C@@]23CNCCO3)c1 | 67% |
| CC(C)C[C@H](N)COc1cccc(F)c1Oc1ccc(Cl)cc1 | 86.5% |
| O=C1[C@H]2CN(CC3CC3)C[C@H]2CN1c1ccsc1 | -60.4% |
| CCC(CC)C(=O)N1CCOC2(CNC2)C1 | -94.6% |
| CC(C)NC(=O)[C@@H]1CC[C@@H]2[C@@H](CCN2Cc2cn(C)c3ccccc23)O1 | 77.6% |
| COc1ccc(CN2C[C@@H]3COC[C@@H](N4CCN(C)CC4)[C@@H]3C2)cc1 | 73.9% |
| O=S(=O)(NC[C@H]1C[C@@H]2CCN1C[C@@H]2CN1CCOCC1)c1ccccc1 | -71.9% |
| N#Cc1cccc(CN2C[C@@H]3CN(c4ncccn4)C[C@@H]3C2)c1 | 19% |
| Cc1nccc([C@@H]2C[C@@H]3CCN(Cc4c(C)noc4C)C[C@H]3O2)n1 | -6.6% |
| CCCN1CCCC(O)(c2nc(C)c(COc3ccccc3)s2)CC1 (centres undefined) | 83.2% |
| O=C1NC[C@H]2CN(Cc3ccnc4ccccc34)CCN12 | -11.8% |
| COc1ccc(-c2ccccc2CCN)c(OC)c1OC | 81.8% |
| O=C(Cc1cnccn1)N1C[C@@H]2CC[C@H]1CN(Cc1cscn1)C2 | -120% |
| NCC1(c2cccc(C(F)(F)F)c2)CC1 | -97.7% |
| COCCN1CCO[C@H]2CCN(C(=O)c3ccnnc3)CC[C@@H]21 | -39.1% |
| COCc1cncc2c1CCN(Cc1cnn(C)c1)C2 | -135% |
| c1cnc(NC[C@H]2OC[C@@H]3CCN(Cc4nccs4)C[C@@H]32)nc1 | -52.4% |
| CC(C)N1CCC2(CCCN(c3nccc(C(F)(F)F)n3)C2)CC1 | 81.9% |
| Cc1ccccc1N1CCCN(CC2(O)CCCNC2)CC1 (centres undefined) | 87.7% |
| CCn1cc(CN2CCCN(C(=O)Cc3ccc(C)nc3)CC2)cn1 | -14.8% |
| COc1ncccc1CN1C[C@@H]2CN(c3ncccn3)C[C@@H]2C1 | 5.48% |

| SMILES | INHIBITION |
| --- | --- |
| CC(c1ccc(F)cc1)N1CCN(Cc2ccc(C#N)cc2)CC1 (centres undefined) | -14.8% |
| COc1cc(N2C[C@H]3CCN(CCN4CCCC4)C[C@H]3C2)ncn1 | -52.5% |
| CC(Cc1ccc(Cl)cc1)NC(=O)Nc1cnn(CC(N)=O)c1 (centres undefined) | 22.5% |
| Cc1c(-c2ccccc2)nc2c(c(C)c(C)n2CCN(C)C)c1N | 80.1% |
| Cc1cccc(S(=O)(=O)NCC(C)N2CCN(C)CC2)c1Cl (centres undefined) | 81.5% |
| CC(C)c1nccc([C@@H]2C[C@@H]3CCN(Cc4ccoc4)C[C@H]3O2)n1 | -35% |
| CC(C)c1cc(C(=O)N2CCCC3(CCNC3)C2)no1 (centres undefined) | -75.8% |
| CN1CCN(S(C)(=O)=O)Cc2cccnc21 | -87.7% |
| Cc1cnc(CN2CC=C(c3c[nH]c4ncccc34)CC2)o1 | 12.6% |
| c1ccc(CO[C@H]2CO[C@@]3(CCN(Cc4ccoc4)C3)C2)nc1 | 14.1% |
| COc1ccc(CCNCc2c(C)nn(C)c2N(C)C)cc1OC | 21.4% |
| CC(C)NC(=O)[C@@H]1C[C@H]2NCC[C@H]2O1 | -104% |
| COc1cc(CNC(C)Cn2cccn2)cc2c1OCO2 (centres undefined) | -32.2% |
| c1cnc(N2CCO[C@H]3CN(CC4CCOCC4)C[C@H]32)nc1 | -125% |
| CCCc1nc2c(c(C)c(C)n2CCN(C)C)c(N)c1CC | 89.9% |
| NC(=O)CN1CCC(Nc2ccnc3ccc(Cl)cc23)CC1 | 94.4% |
| O=C(CCN1CCCC1c1cccc2c1OCCO2)N1CCCCC1 (centres undefined) | 73.2% |
| COCCN1CCC12CCN(c1ncccn1)C2 (centres undefined) | -86.1% |
| O=C(NC[C@H]1C[C@@H]2CCN1C[C@@H]2CN1CCOCC1)Nc1ccccc1 | -40.4% |
| CCC1CN(CC(=O)NCCN(CC)CC)c2ccccc2S1 (centres undefined) | 76.7% |
| Cc1c(C(C)NCC2CCCC2)cnn1-c1ccc(F)cc1F (centres undefined) | 71.9% |
| CS(=O)(=O)CCCNCc1c(Cl)cccc1N1CCCC1 | 72% |
| CCC1(CC)Cc2ccccc2-c2nc(CN(C)C)nc(O)c21 | 74.6% |
| CCS(=O)(=O)N1CCN(C)c2ncccc2C1 | -45.7% |
| CN(Cc1cncnc1)[C@H]1CN(CC2CC2)[C@@H]2CCCO[C@@H]21 | 4.52% |
| O=C(c1cn(Cc2ccccc2)c2ncccc12)N1CCCCC1 | -11.9% |

| SMILES | INHIBITION |
| --- | --- |
| Cc1cccc(CN2C(=O)C[C@H]3[C@@H]2CCN3Cc2ccco2)n1 | 13.4% |
| Cc1cc(C)nc(-n2nc(C)c3c2NC(=O)CSC3c2cnn(C)c2)n1 (centres undefined) | -48.5% |
| CCc1ccc(CN(C)c2ccc(-c3nc(COC)no3)cn2)nc1 | 78.4% |
| COc1ccc(CN2CCCC2)cc1Oc1ccc2c(c1)CC(CN)O2 (centres undefined) | 88.2% |
| COc1cccc([C@H]2CN(C(C)=O)[C@@H]3CCN(Cc4ccsc4)C[C@H]23)c1 | 73.9% |
| CC(C)c1cc(CN2CCN(c3cccnc3)CC2)n(C)n1 | -52.7% |
| CC(NC(=O)CN1CCCC1=O)c1ccc(Cl)s1 (centres undefined) | -3.71% |
| CNC(=O)[C@@]12CCCN(c3ncccn3)[C@@H]1CN(C)C2 | -69.8% |
| CCn1ccnc1CN1CCCN(C(=O)Cc2ccc(C)nc2)CC1 | -85.3% |
| COc1cc(CNC(c2ccccc2)c2nccn2C)cc(OC)c1 (centres undefined) | 75.5% |
| Cc1ccc(CN2CCC3(CC2)CC3CN(C)Cc2cccnc2)o1 (centres undefined) | 70.8% |
| CC(CNC(=O)c1cc(Cl)ccc1I)N1CCCC1 (centres undefined) | 71.1% |
| CC(C)CN1CC[C@@H]2[C@@H]1CCN2C(=O)N(C)C | -67.2% |
| Cc1cccc(CN2CC[C@H]3[C@H]2CCN3Cc2cnn(C)c2)n1 | -127% |
| OCCCN1CCc2[nH]nc(C(c3ccccc3)c3ccccc3)c2C1 | 73% |
| O=C(NCCN1CCCCC1)C(c1ccccc1)N1CCCC1 (centres undefined) | 80% |
| CCNCCc1nc2cc(F)ccc2[nH]1 | -115% |
| Cc1ccc(CN(CCN(C)C)C(=O)Cc2cn3ccccc3n2)o1 | -67.1% |
| Cc1ccc2c(c1)CN(C(=O)c1cccs1)C(CN(C)C)CO2 (centres undefined) | 77.3% |
| COc1cccc(CN(C)C(C)c2ccco2)c1OCCn1ccnc1 (centres undefined) | 71.8% |
| O=C(Cc1ccc(F)cc1)N1CCN(CC(O)c2ccccc2)CC1 (centres undefined) | -18% |
| c1ccn2cc(CN3CCCC(c4ccn[nH]4)C3)nc2c1 (centres undefined) | 89.1% |
| Cc1cc(CN2CC[C@H]3C[C@H](C)O[C@@H]3C2)no1 | -86.2% |
| CC(C)COC(=O)N1CCC2(CCNC2)C1 (centres undefined) | -93.7% |
| c1cnc(NC[C@H]2OC[C@@H]3CCN(Cc4ccncc4)C[C@@H]32)nc1 | -102% |
| CC(Cn1cncn1)NCCN1CCc2ccccc21 (centres undefined) | -71.4% |

| SMILES | INHIBITION |
| --- | --- |
| CSc1ccc(-c2nc(CN3CCC(CN)C3)c(C)o2)cc1 (centres undefined) | 83.05% |
| c1cnc(N2CCCC3(COCCN(CC4CC4)C3)C2)nc1 (centres undefined) | 37.4% |
| Cc1noc(CN2CC=C(c3cnn(C4CCS(=O)(=O)C4)c3)CC2)n1 (centres undefined) | -15.1% |
| Cc1nc(C2(NCC(=O)NC(=O)NCc3cccs3)CCCCC2)no1 | -111% |
| Cc1ccc(CN(c2cc(C)nc3nc(C(F)(F)F)nn23)C2CC2)cc1 | 94% |
| CC(C)c1cc(N2CCC3(CCN(C)C3)C2)ncn1 (centres undefined) | -27.6% |
| Cc1ccc(N2CC[C@@H]3[C@@H]2CCN3Cc2ccsc2)nn1 | -103% |
| Cc1nnc([C@H]2CC[C@@H]3[C@@H](CCN3Cc3c(C)noc3C)O2)o1 | -1.83% |
| c1csc(CN2CC[C@H]3C[C@H](c4ccncn4)O[C@@H]3C2)c1 | -71.5% |
| O=C1Nc2ccccc2C12CCN(Cc1ccccn1)CC2 | -45.4% |
| CN1CC[C@H](N(Cc2ccccc2)Cc2ccccc2)C[C@H](O)C1 | 72.1% |
| COc1ccc(Cl)cc1CNCCCn1ccnc1 | 82.3% |
| CCN1CCN(C(=O)Cc2ccc(S(=O)(=O)C(F)F)cc2)CC1 | -124% |
| c1cncc(OC[C@]23COC[C@H]2CN(Cc2nccs2)C3)c1 | -94.4% |
| CNC(=O)[C@@H]1C[C@H]2CN(Cc3c(C)noc3C)C[C@H]2N1C(C)C | -39.8% |
| Cc1ccc2c(c1)CCC21CCN(CCO)CC1 | 15.4% |
| O=C(O)CN1CCC(F)(F)C2(CCN(c3ccccn3)C2)C1 (centres undefined) | -77.3% |
| CC(C)N1CCOC(c2ccnc(N(C)C)n2)C1 (centres undefined) | -133% |
| O=C(CN1CCCC(c2ccn[nH]2)C1)Nc1nncs1 (centres undefined) | 89.1% |
| COc1ccc2[nH]c(CNc3cc(C4CCNCC4)nc(C)n3)cc2c1 | 84.1% |
| CC1CCN(CC(=O)NC2CCN(C(C)c3ccccc3)CC2)CC1 (centres undefined) | 84.3% |
| CC(C)CN1CCC2(CC(C(=O)NCc3cccnc3)=NO2)C1 (centres undefined) | -53.1% |
| c1cncc(N2CCOCC3(CN(Cc4cccs4)CCO3)C2)c1 (centres undefined) | -41% |
| Cc1ccc([C@]2(O)CC[C@H]3CN(Cc4ccncc4)C[C@H]32)nc1 | -23.8% |
| OC[C@@H]1[C@H]2CN(c3ccccn3)CCN2C[C@H]1c1ccccc1 | 41.3% |
| Cc1ccc(Oc2cc(F)ccc2O[C@@H]2CCC[C@@H](N)[C@H]2O)cc1 | 91.1% |
